Laboratory results: PubChem BioAssay (NCI)
The panel holds about 79,000 compounds, 15% with a hit somewhere; the sample as a whole holds those more often. Active and inactive are the calls of the source. Rule as the data show it: active = growth inhibition above about 70%; inactive = the rest.

Columns and labels:
[1] = NCI Yeast Anticancer Drug Screen. Data for the rad52 strain (AID 147);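 also: 0% = growth of vehicle-treated control cultures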; details: S. cerevisiae rad52 mutant growth inhibition, stronger effect = higher value
Method in brief: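 Read-out: growth inhibition versus vehicle-treated controls. Cells were a DNA repair-deficient yeast strain treated with compounds.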

[2] = NCI Yeast Anticancer Drug Screen. Data for the rad50EPP+ strain (AID 151);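 also: 0% = growth of vehicle-treated control cultures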; details: S. cerevisiae rad50 mutant strain, stronger effect = higher value
Method in brief: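 Growth inhibition read against vehicle controls in rad50EPP+ yeast, a strain altered in DNA damage repair, after compound exposure.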

[3] = NCI Yeast Anticancer Drug Screen. Data for the mgt1 strain (AID 153); details: S. cerevisiae mgt1 mutant growth inhibition, stronger effect = higher value
Method in brief: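 mgt1 yeast grown with test compound; read-out is growth inhibition versus vehicle-treated cultures.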

[4] = NCI Yeast Anticancer Drug Screen. Data for the rad50 strain (AID 155);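 also: 0% = growth of vehicle-only cultures of the same strain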; details: S. cerevisiae rad50 strain growth inhibition, stronger effect = higher value
Method in brief: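 Readout: growth inhibition relative to vehicle-treated cultures. Compound exposure was carried out in a genetically defined yeast strain deficient in DNA damage repair.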

[5] = NCI Yeast Anticancer Drug Screen. Data for the mec2-1 strain (AID 157); details: S. cerevisiae mec2-1 strain, stronger effect = higher value
Method in brief: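 Yeast mec2-1 mutant treated with compound. Readout: growth inhibition vs vehicle controls.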

[6] = NCI Yeast Anticancer Drug Screen. Data for the rad14 strain (AID 159);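 also: 0% = growth of vehicle-treated control cultures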; details: S. cerevisiae rad14 strain growth inhibition, stronger effect = higher value
Method in brief: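 Growth inhibition vs vehicle controls; genetically altered yeast strain (DNA damage repair defect) treated with test compounds.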

[7] = NCI Yeast Anticancer Drug Screen. Data for the sgs1 mgt1 strain (AID 161);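 also: 0% = growth of cultures given vehicle only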; details: S. cerevisiae sgs1 mgt1 strain, stronger effect = higher value
Method in brief: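 Test agents were incubated with a DNA-repair-mutant yeast strain. Growth was then read and compared against vehicle-treated controls.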

[8] = NCI Yeast Anticancer Drug Screen. Data for the CLN2oe strain (AID 163);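 also: 0% = growth of vehicle-only control cultures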; details: S. cerevisiae CLN2oe strain, stronger effect = higher value
Method in brief: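 Read-out: yeast growth inhibition, expressed relative to vehicle-only controls. The strain bears an engineered cell-cycle alteration.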

[9] = NCI Yeast Anticancer Drug Screen. Data for the cln2 rad14 strain (AID 165);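 also: 0% = growth equal to vehicle treated cultures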; details: S. cerevisiae cln2 rad14 strain, stronger effect = higher value
Method in brief: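 cln2 rad14 yeast strain; compound exposure; growth inhibition read vs vehicle controls.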

[10] = NCI Yeast Anticancer Drug Screen. Data for the bub3 strain (AID 167); details: S. cerevisiae bub3 mutant strain, stronger effect = higher value
Method in brief: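 Readout: yeast growth inhibition, expressed relative to vehicle-only wells. The test organism is a mutant strain from a panel with lesions in DNA repair or checkpoint genes.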

[11] = NCI Yeast Anticancer Drug Screen. Data for the wt2 strain (AID 169);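 also: 0% = growth of vehicle-treated yeast cultures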; details: S. cerevisiae wt2 strain growth inhibition, stronger effect = higher value
Method in brief: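 Read-out: growth inhibition versus vehicle-treated control cultures after compound exposure of the yeast strain.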

[12] = NCI Yeast Anticancer Drug Screen. Data for the mlh1 strain (AID 171);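 also: 0% = growth of vehicle-treated control cultures of the same strain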; details: S. cerevisiae mlh1 strain growth inhibition, stronger effect = higher value
Method in brief: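 Read-out: growth inhibition versus vehicle controls. Strain: engineered yeast with a defined DNA repair or cell cycle defect, compound-treated.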

[13] = NCI Yeast Anticancer Drug Screen. Data for the mlh1 rad18 strain (AID 175); details: S. cerevisiae mlh1 rad18 strain growth inhibition, stronger effect = higher value
Method in brief: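 Yeast w/ defined DNA-repair lesions; compound exposure; growth vs vehicle controls → % inhibition.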

[14] = NCI Yeast Anticancer Drug Screen. Data for the rad18 strain (AID 177); details: S. cerevisiae rad18 mutant growth inhibition, stronger effect = higher value
Method in brief: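 Readout: growth inhibition vs vehicle controls. Cells: genetically altered yeast strain, DNA repair defect.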

[15] = NCI Yeast Anticancer Drug Screen. Data for the wt1 strain (AID 149);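 also: 0% = growth of vehicle-treated wt1 cultures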; details: S. cerevisiae wt1 strain (SPY 50644) growth inhibition, stronger effect = higher value
Method in brief: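 Growth inhibition read against vehicle controls after compound exposure of the wt1 yeast strain.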

[16] = NCI Yeast Anticancer Drug Screen. Data for the sgs1 strain (AID 173);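 also: 0% = growth of vehicle-only control cultures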; details: S. cerevisiae sgs1 mutant, stronger effect = higher value
Method in brief: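 Read-out: yeast growth inhibition relative to vehicle controls, following compound exposure of a strain with a defined DNA repair/cell cycle alteration.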

[17] = at 5.0 µM (retest, dose inferred, filed as 0.5)
[18] = at 50.0 µM (retest, dose inferred, filed as 5.0)

Measured: growth inhibition

COc1ccc(OC)c2cc3ccccc3cc12
active: [4]; [18] 81% | [4]; at 50.0 µM 74.3% | [5]; [18] 87% | [5]; at 50.0 µM 85.2% | [7]; at 50.0 µM 73.1% | [10]; at 50.0 µM 89.7% | [13]; [18] 81% | [13]; at 50.0 µM 70.2%
inactive: [1]; at 1.2 µM 11% | [1]; at 3.7 µM -9% | [1]; at 11.0 µM 6% | [1]; at 33.0 µM 10% | [1]; at 100.0 µM 17% | [2]; at 1.2 µM -13% | [2]; at 3.7 µM 7% | [2]; at 11.0 µM 46% | [2]; at 33.0 µM 52% | [2]; at 100.0 µM 60% | [3]; at 1.2 µM 25% | [3]; at 3.7 µM 14% | [3]; at 11.0 µM 15% | [3]; at 33.0 µM 18% | [3]; at 100.0 µM 24% | [4]; at 1.2 µM -1% | [4]; at 3.7 µM -1% | [4]; [17] 52% | [4]; at 11.0 µM 10% | [4]; at 33.0 µM 17% | [4]; at 100.0 µM 4% | [5]; at 1.2 µM -5% | [5]; at 3.7 µM -11% | [5]; [17] 63% | [5]; at 11.0 µM -6% | [5]; at 33.0 µM 21% | [5]; at 100.0 µM 8% | [6]; at 1.2 µM -4% | [6]; at 3.7 µM -6% | [6]; at 11.0 µM -3% | [6]; at 33.0 µM 4% | [6]; at 100.0 µM 18% | [7]; [17] -24% | [7]; [18] 27% | [8]; at 1.2 µM 12% | [8]; at 3.7 µM 14% | [8]; at 11.0 µM 16% | [8]; at 33.0 µM 19% | [8]; at 100.0 µM 3% | [9]; [17] 46% | [9]; [18] 51% | [9]; at 50.0 µM 39.6% | [10]; at 1.2 µM 22% | [10]; at 3.7 µM 8% | [10]; [17] 36% | [10]; at 11.0 µM 22% | [10]; at 33.0 µM 33% | [10]; [18] 64% | [10]; at 100.0 µM 32% | [11]; at 1.2 µM -23% | [11]; at 3.7 µM -28% | [11]; at 11.0 µM -16% | [11]; at 33.0 µM -8% | [11]; at 100.0 µM 9% | [12]; at 1.2 µM 14% | [12]; at 3.7 µM 9% | [12]; at 11.0 µM 8% | [12]; at 33.0 µM 20% | [12]; at 100.0 µM 19% | [13]; [17] 48% | [14]; at 1.2 µM 5% | [14]; at 3.7 µM 4% | [14]; at 11.0 µM 21% | [14]; at 33.0 µM 24% | [14]; at 100.0 µM 50%

C=CCC1=C(C)C(OC(=O)/C=C/c2ccccc2)CC1=O (centres undefined)
inactive: [15]; at 1.2 µM -2% | [15]; at 3.7 µM -5% | [15]; at 11.0 µM -5% | [15]; at 33.0 µM -2% | [15]; at 100.0 µM -3% | [2]; at 1.2 µM -1% | [2]; at 3.7 µM 0% | [2]; at 11.0 µM 6% | [2]; at 33.0 µM 7% | [2]; at 100.0 µM 15% | [3]; at 1.2 µM -6% | [3]; at 3.7 µM -2% | [3]; at 11.0 µM -1% | [3]; at 33.0 µM 2% | [3]; at 100.0 µM 29% | [4]; at 1.2 µM 2% | [4]; at 3.7 µM 1% | [4]; [17] 10% | [4]; at 11.0 µM 2% | [4]; at 33.0 µM 8% | [4]; [18] 19% | [4]; at 50.0 µM 2.25% | [4]; at 100.0 µM 39% | [5]; at 1.2 µM -4% | [5]; at 3.7 µM -4% | [5]; [17] -11% | [5]; at 11.0 µM -4% | [5]; at 33.0 µM 0% | [5]; [18] -18% | [5]; at 50.0 µM 5.6% | [5]; at 100.0 µM 7% | [6]; at 1.2 µM 1% | [6]; at 3.7 µM 2% | [6]; at 11.0 µM 4% | [6]; at 33.0 µM 5% | [6]; at 100.0 µM 18% | [7]; [17] 23% | [7]; [18] 39% | [7]; at 50.0 µM 19.4% | [8]; at 1.2 µM 2% | [8]; at 3.7 µM 2% | [8]; at 11.0 µM 5% | [8]; at 33.0 µM 15% | [8]; at 100.0 µM 28% | [9]; [17] 17% | [9]; [18] 36% | [9]; at 50.0 µM 33.5% | [10]; at 1.2 µM 7% | [10]; at 3.7 µM 20% | [10]; [17] 25% | [10]; at 11.0 µM 33% | [10]; at 33.0 µM 36% | [10]; at 50.0 µM 40.6% | [10]; at 100.0 µM 47% | [11]; at 1.2 µM -10% | [11]; at 3.7 µM -11% | [11]; at 11.0 µM -8% | [11]; at 33.0 µM -5% | [11]; at 100.0 µM 12% | [12]; at 1.2 µM -3% | [12]; at 3.7 µM -2% | [12]; at 11.0 µM -2% | [12]; at 33.0 µM 3% | [12]; at 100.0 µM 42% | [16]; at 1.2 µM -9% | [16]; at 3.7 µM 26% | [16]; at 11.0 µM 6% | [16]; at 33.0 µM 6% | [16]; at 100.0 µM 53% | [13]; [17] 15% | [13]; [18] 59% | [13]; at 50.0 µM 5.85% | [14]; at 1.2 µM -5% | [14]; at 3.7 µM 0% | [14]; at 11.0 µM -1% | [14]; at 33.0 µM 5% | [14]; at 100.0 µM 31%
active: [10]; [18] 79%

COc1cc(C2c3cc4c(cc3OC(NNc3ccccc3)C2C)OCO4)cc(OC)c1OC (centres undefined)
inactive: [1]; at 1.2 µM 36% | [1]; at 3.7 µM 44% | [1]; at 11.0 µM 59% | [2]; at 1.2 µM 39% | [2]; at 3.7 µM 42% | [2]; at 11.0 µM 48% | [2]; at 33.0 µM 47% | [2]; at 100.0 µM 67% | [3]; at 1.2 µM 13% | [3]; at 3.7 µM 23% | [3]; at 11.0 µM 26% | [4]; at 1.2 µM 23% | [4]; at 3.7 µM 33% | [4]; [17] 14% | [4]; at 11.0 µM 52% | [4]; at 50.0 µM 12.3% | [5]; at 1.2 µM 2% | [5]; at 3.7 µM 5% | [5]; [17] 10% | [5]; at 11.0 µM 16% | [5]; at 33.0 µM 63% | [5]; at 50.0 µM 40.5% | [6]; at 1.2 µM -2% | [6]; at 3.7 µM 1% | [6]; at 11.0 µM 29% | [6]; at 33.0 µM 52% | [7]; [17] -4% | [7]; at 50.0 µM 20.6% | [9]; [17] 17% | [9]; at 50.0 µM 53% | [10]; at 1.2 µM 7% | [10]; at 3.7 µM 20% | [10]; [17] 19% | [11]; at 1.2 µM -2% | [11]; at 3.7 µM -13% | [11]; at 11.0 µM 41% | [12]; at 1.2 µM 16% | [12]; at 3.7 µM 23% | [12]; at 11.0 µM 24% | [12]; at 33.0 µM 26% | [12]; at 100.0 µM 30% | [16]; at 1.2 µM 29% | [16]; at 3.7 µM 37% | [16]; at 11.0 µM 34% | [13]; [17] 36% | [14]; at 1.2 µM 52% | [14]; at 3.7 µM 56% | [14]; at 11.0 µM 64%
active: [1]; at 33.0 µM 93% | [1]; at 100.0 µM 75% | [3]; at 33.0 µM 82% | [3]; at 100.0 µM 89% | [4]; at 33.0 µM 92% | [4]; [18] 96% | [4]; at 100.0 µM 73% | [5]; [18] 96% | [5]; at 100.0 µM 91% | [6]; at 100.0 µM 75% | [7]; [18] 97% | [9]; [18] 95% | [10]; at 11.0 µM 73% | [10]; at 33.0 µM 89% | [10]; [18] 94% | [10]; at 50.0 µM 88.2% | [10]; at 100.0 µM 83% | [11]; at 33.0 µM 96% | [11]; at 100.0 µM 90% | [16]; at 33.0 µM 88% | [16]; at 100.0 µM 94% | [13]; [18] 94% | [13]; at 50.0 µM 77% | [14]; at 33.0 µM 94% | [14]; at 100.0 µM 84%
